In PubChem BioAssay (Tox21):
Records with an inconclusive call do not appear. Calls of active or inactive are those of the source. Unless noted, calls come from the whole dose curve; as a rule, active = well fitted curve in the direction sought with a large enough effect in the repeat runs; inconclusive = weak or mixed curves; inactive = no such curve, though single readings can be large; an effect the other way counts as inactive or inconclusive.

What was measured:
[1] = qHTS assay to identify small molecule antagonists of the estrogen receptor alpha (ER-alpha) signaling pathway using the BG1 cell line in the presence of 0.1 nM 17-beta-estradiol - cell viability counter screen (AID 1259241); note: nearly all actives have a fitted effect of over 40% in size
Method in brief: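 Viability in VM7Luc4E2 cells after 22 hr compound exposure under 0.1 nM 17beta-estradiol stimulation, by CellTiter-Fluor.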

[2] = qHTS assay to identify small molecule antagonists of the androgen receptor (AR) signaling pathway using the MDA cell line in the presence of 0.5 nM R1881 - cell viability counter screen (AID 1259242); note: nearly all actives have a fitted effect of over 45% in size
Method in brief: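 qHTS format. MDA-kb2 (MMTV-luc, AR/GR responsive) + cpd + 0.5 nM R1881 final, 16 hr 37C/0% CO2 → CellTiter-Fluor 30 min → fluorescence intensity.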

[3] = molecular target: Androgen receptor (Homo sapiens) (UniProt P10275); assay: qHTS assay to identify small molecule antagonists of the androgen receptor (AR) signaling pathway using the MDA cell line in the presence of 0.5 nM R1881 (AID 1259243); note: nearly all actives have a fitted effect of over 50% in size
Androgen receptor (Homo sapiens), sequence (P10275 whole entry, looked up): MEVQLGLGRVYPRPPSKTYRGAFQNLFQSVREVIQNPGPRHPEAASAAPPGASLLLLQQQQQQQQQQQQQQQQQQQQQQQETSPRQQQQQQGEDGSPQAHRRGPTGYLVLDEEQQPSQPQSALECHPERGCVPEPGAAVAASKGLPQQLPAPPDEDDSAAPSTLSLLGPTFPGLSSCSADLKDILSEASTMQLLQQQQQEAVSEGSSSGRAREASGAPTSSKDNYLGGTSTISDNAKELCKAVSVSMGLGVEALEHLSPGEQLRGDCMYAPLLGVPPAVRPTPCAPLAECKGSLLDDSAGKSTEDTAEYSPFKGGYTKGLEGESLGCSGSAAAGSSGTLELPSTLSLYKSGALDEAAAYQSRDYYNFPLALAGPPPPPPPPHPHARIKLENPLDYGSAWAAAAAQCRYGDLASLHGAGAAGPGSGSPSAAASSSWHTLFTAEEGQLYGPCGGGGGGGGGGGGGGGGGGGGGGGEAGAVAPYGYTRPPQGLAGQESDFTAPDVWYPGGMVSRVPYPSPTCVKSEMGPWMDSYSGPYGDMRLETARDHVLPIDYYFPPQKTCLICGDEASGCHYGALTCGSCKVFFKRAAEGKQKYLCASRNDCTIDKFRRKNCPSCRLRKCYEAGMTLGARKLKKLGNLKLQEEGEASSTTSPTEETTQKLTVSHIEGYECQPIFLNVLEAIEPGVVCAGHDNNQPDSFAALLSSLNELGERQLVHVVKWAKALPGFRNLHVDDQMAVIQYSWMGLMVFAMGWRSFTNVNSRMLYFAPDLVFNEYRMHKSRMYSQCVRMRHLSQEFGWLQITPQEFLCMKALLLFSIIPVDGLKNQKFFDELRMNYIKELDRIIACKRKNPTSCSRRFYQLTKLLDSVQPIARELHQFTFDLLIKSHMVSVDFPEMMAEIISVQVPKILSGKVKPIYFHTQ
Method in brief: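 Antagonist mode quantitative HTS in MDA-kb2 MMTV-luciferase cells, agonist R1881 at 0.5 nM final, 16 hr exposure at 37C and 0% CO2, luminescent detection.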

[4] = qHTS assay to identify small molecule HDAC inhibitors (AID 1259364);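 note: wild-type HCT-116 cells with endogenous class I/II HDAC activity; top concentration of the series differs between compounds; nearly all actives have a fitted effect of over 45% in size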
Method in brief: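 Quantitative high-throughput format: overnight-seeded HCT-116 cells got compounds for 2 hr at 37C; HDAC-Glo I/II reagent added, 30 min RT, luminescence measured.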

[5] = qHTS assay to identify small molecule HDAC inhibitors - cell viability counter screen (AID 1259365); note: series mostly up to about 92 µM; nearly all actives have a fitted effect of over 50% in size
Method in brief: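 Cytotoxicity was gauged in wild-type HCT-116 cells after a brief 2hr treatment with DMSO-dissolved compounds at 37C and 5% CO2, using CellTiter-Glo luminescence developed for 30min at room temperature.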

[6] = qHTS assay to identify small molecule agonists of the sonic hedgehog signaling (Shh) pathway - cell viability counter screen (AID 1259366); note: nearly all actives have a fitted effect of over 50% in size
Method in brief: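 Stable Gli1-Luc NIH/3T3 clone, 2,000 cells/well. Compound exposure 24hr at 37C. Read-out: CellTiter-Fluor fluorescence.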

[7] = qHTS assay to identify small molecule agonists of the sonic hedgehog signaling (Shh) pathway (AID 1259368; calls by dose curve;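 note: NIH/3T3-derived 3T3Gli1-Luc cells carrying a stable Gli1-driven firefly luciferase reporter; series mostly up to about 92 µM; nearly all actives have a fitted effect of over 15% in size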)
Method in brief: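 Quantitative high-throughput format using a Gli1-driven firefly luciferase reporter line derived from NIH/3T3 cells. After a 24 hr compound treatment at 37 C and 5% CO2, luminescence reported Gli1 response element activity.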

[8] = qHTS assay to identify small molecule antagonists of the sonic hedgehog signaling (Shh) pathway (AID 1259369; calls by dose curve; note: nearly all actives have a fitted effect of over 45% in size)
Method in brief: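 Stable Gli1-Luc reporter NIH/3T3 clone; quantitative HTS in stimulated mode with conditioned medium. Luminescence measured after 24hr compound treatment at 37 C.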

[9] = molecular target: Estrogen receptor beta (Homo sapiens) (UniProt Q92731); assay: qHTS assay to identify small molecule agonists of the estrogen receptor beta (ER-beta) signaling pathway (AID 1259377; active = well fitted activation curve with a large enough effect in the signal ratio in the repeat runs, not every such curve was filed as active; the % refers to the signal ratio)
Estrogen receptor beta (Homo sapiens), sequence (Q92731 whole entry, looked up): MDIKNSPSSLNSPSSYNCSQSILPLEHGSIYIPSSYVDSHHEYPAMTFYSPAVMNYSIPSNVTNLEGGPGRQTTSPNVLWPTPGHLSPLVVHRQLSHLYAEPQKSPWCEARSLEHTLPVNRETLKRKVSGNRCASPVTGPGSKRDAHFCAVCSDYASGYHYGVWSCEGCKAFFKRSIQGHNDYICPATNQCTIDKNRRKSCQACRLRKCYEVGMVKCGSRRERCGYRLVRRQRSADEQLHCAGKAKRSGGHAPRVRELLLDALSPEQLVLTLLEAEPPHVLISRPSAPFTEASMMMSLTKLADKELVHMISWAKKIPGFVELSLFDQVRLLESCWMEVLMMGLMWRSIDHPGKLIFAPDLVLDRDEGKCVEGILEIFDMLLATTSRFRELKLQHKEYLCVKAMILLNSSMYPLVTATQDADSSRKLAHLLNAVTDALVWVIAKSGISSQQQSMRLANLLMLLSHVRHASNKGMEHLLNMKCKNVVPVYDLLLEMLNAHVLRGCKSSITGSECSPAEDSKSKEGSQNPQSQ
Method in brief: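 Measured by fluorescence intensity from a B/G FRET beta-lactamase substrate (2 h, room temperature) in ER-beta-UAS-bla HEK293T cells treated with DMSO-dissolved compounds for 16 hr at 37C and 5% CO2.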

[10] = qHTS assay to identify small molecule agonists of the androgen receptor (AR) signaling pathway in the presence of an antagonist - cell viability counter screen (AID 1259379);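 note: MDA-kb2 human breast cancer cells carrying an MMTV luciferase reporter; series mostly up to about 92 µM; nearly all actives have a fitted effect of over 25% in size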
Method in brief: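 Nilutamide-containing (3.0uM final) MDA-kb2 cultures, 3,000 cells/well, were treated with compounds across 15 concentrations. After 16 hr at 37C with no CO2, cell viability was determined by CellTiter-Fluor fluorescence in the luciferase assay wells.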

[11] = qHTS assay to identify small molecule agonists of the estrogen receptor beta (ER-beta) signaling pathway - cell viability counter screen (AID 1259380); note: nearly all actives have a fitted effect of over 30% in size
Method in brief: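 Steps: plate ER-beta-UAS-bla HEK293T cells, rest 6 hr; add compounds in DMSO; incubate 16 hr at 37C, 5% CO2; add FRET substrate 2 hr; add CellTiter-Glo, wait 30 min at room temperature; read luminescence.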

[12] = molecular target: Androgen receptor (Homo sapiens) (UniProt P10275); assay: qHTS assay to identify small molecule agonists of the androgen receptor (AR) signaling pathway in the presence of an antagonist (AID 1259381; calls by dose curve; note: nearly all actives have a fitted effect of over 15% in size)
Method in brief: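 Reporter-gene luminescence from MDA-kb2 cells exposed 16hr at 37C (0% CO2) to 15-point compound titrations with 3.0uM final nilutamide as AR antagonist.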

[13] = qHTS assay to identify small molecule antagonists of the estrogen receptor beta (ER-beta) signaling pathway - cell viability counter screen (AID 1259382); note: series mostly up to about 92 µM; nearly all actives have a fitted effect of over 55% in size
Method in brief: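 Viability is scored by CellTiter-Glo luminescence (30 min, room temperature) in ER-beta-UAS-bla HEK293T wells already read for reporter fluorescence. Compound exposure lasts 16 hr at 37C alongside 1nM 17-beta-estradiol in charcoal-stripped serum medium.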

[14] = molecular target: Estrogen receptor (Homo sapiens) (UniProt P03372); assay: qHTS assay to identify small molecule agonists of the estrogen receptor alpha (ER-alpha) signaling pathway in the presence of an antagonist (AID 1259383; calls by dose curve; note: top concentration of the series differs between compounds; nearly all actives have a fitted effect of over 15% in size)
Estrogen receptor (Homo sapiens), sequence (P03372 whole entry, looked up): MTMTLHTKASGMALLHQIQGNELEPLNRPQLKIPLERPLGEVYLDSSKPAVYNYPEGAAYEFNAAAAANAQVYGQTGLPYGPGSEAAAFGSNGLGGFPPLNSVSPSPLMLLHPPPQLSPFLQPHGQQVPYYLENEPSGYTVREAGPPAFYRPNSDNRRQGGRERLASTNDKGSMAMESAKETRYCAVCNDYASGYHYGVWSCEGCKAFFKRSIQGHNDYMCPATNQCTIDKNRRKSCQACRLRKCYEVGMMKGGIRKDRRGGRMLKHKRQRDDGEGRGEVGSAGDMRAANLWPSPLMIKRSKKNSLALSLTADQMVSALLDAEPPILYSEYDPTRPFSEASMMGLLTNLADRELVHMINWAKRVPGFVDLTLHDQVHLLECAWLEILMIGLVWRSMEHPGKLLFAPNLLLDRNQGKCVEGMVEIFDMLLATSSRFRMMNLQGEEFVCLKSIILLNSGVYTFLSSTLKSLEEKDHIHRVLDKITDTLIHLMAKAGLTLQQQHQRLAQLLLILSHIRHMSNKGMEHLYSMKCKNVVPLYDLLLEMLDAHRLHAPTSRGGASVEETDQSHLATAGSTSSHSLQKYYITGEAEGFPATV
Method in brief: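 Readout was ERE-driven luciferase luminescence in VM7Luc4E2 cells, which express full-length ER-alpha endogenously. Compounds were tested at 15 concentrations for 22hr alongside 10.0nM ICI-182,780 (final concentration).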

[15] = qHTS assay to identify small molecule agonists or antagonists of the thyroid stimulating hormone receptor (TSHR) signaling pathway - wild type cell line counter screen (AID 1259384; calls by dose curve)
Method in brief: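 Wild-type HEK293 cells were plated 18 h at 37 C/5% CO2, pin-dosed with compound plus Ro20-1724 medium, held 30 min at room temperature, then given cAMP-d2 and anti-cAMP-cryptate; fluorescence was read after 1 h. Fifteen concentrations, triplicate.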

[16] = molecular target: Thyrotropin receptor (Homo sapiens) (UniProt P16473); assay: qHTS assay to identify small molecule antagonists of the thyroid stimulating hormone receptor (TSHR) signaling pathway (AID 1259385; calls by dose curve; note: nearly all actives have a fitted effect of over 20% in size)
Thyrotropin receptor (Homo sapiens), sequence (P16473 whole entry, looked up): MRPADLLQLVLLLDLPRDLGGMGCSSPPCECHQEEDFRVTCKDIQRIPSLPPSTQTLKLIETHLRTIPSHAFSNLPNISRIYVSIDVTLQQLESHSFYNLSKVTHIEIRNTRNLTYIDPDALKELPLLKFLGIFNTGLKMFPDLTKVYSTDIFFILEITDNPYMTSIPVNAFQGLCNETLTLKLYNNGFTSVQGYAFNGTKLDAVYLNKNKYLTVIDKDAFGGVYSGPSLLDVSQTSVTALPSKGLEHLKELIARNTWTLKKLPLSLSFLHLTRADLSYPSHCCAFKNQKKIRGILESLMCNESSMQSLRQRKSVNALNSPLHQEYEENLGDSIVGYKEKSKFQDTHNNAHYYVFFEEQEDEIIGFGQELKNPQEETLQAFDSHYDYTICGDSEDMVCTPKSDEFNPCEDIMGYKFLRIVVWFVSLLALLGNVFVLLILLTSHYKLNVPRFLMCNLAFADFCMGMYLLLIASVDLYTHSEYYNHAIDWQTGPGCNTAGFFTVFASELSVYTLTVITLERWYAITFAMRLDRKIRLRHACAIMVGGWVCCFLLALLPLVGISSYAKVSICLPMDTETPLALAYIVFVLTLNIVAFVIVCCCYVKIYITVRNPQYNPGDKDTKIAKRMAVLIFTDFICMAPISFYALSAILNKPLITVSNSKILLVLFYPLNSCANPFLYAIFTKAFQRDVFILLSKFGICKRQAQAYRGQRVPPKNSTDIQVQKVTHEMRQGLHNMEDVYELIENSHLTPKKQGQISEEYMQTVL
Method in brief: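 TSHR-HEK293 cells were plated and held 18 h at 37C/5% CO2, then given compound plus Ro20-1724 and stimulated with TSH at 1.5 ng/mL final. After 30 min at room temperature, cAMP was detected with cAMP-d2/anti-cAMP-cryptate (1 h) by fluorescence.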

[17] = qHTS assay to identify small molecule phospholipidosis (PLD) inducers (AID 1259344; active = well fitted curve in the direction sought with a large enough effect; an effect the other way counts as inactive or inconclusive)
Method in brief: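 Cells (HepG2, 900 per well) attach for 4 h, receive LipidTOX Red and compound together, incubate 24 h at 37 C, are fixed 30 min with paraformaldehyde/Hoechst, then imaged at one site per well.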

[18] = qHTS assay to identify small molecule antagonists of the sonic hedgehog signaling (Shh) pathway - cell viability counter screen (AID 1259367); note: nearly all actives have a fitted effect of over 55% in size
Method in brief: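 Cytotoxicity was assessed in parallel with Shh reporter activity by measuring live-cell protease fluorescence (CellTiter-Fluor) in NIH/3T3 cells stably carrying Gli1-Luc, treated with compound under conditioned medium stimulation for 23 hr plus 1 hr reagent incubation.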

[19] = molecular target: Estrogen receptor beta (Homo sapiens) (UniProt Q92731); assay: qHTS assay to identify small molecule antagonists of the estrogen receptor beta (ER-beta) signaling pathway (AID 1259378; active = well fitted inhibition curve with a large enough effect in the signal ratio in the repeat runs, not every such curve was filed as active; the % refers to the signal ratio)
Method in brief: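 ER-beta-UAS-bla HEK293T (GripTite) cells in 2% charcoal-stripped FBS medium were preincubated 6 hr at 37C, dosed with compound, then stimulated with 1 nM E2 (final) for 16 hr; beta-lactamase reporter read by B/G FRET fluorescence after 2 hr substrate loading.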

[20] = molecular target: Estrogen receptor (Homo sapiens) (UniProt P03372); assay: qHTS assay to identify small molecule antagonists of the estrogen receptor alpha (ER-alpha) signaling pathway using the BG1 cell line in the presence of 0.1 nM 17-beta-estradiol (AID 1259244); note: nearly all actives have a fitted effect of over 50% in size
Method in brief: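 Reporter is a stably transfected luciferase under four estrogen responsive elements in VM7Luc4E2 cells expressing native full-length ER-alpha; inhibition of 0.1 nM (final) 17beta-estradiol-driven signal over 22 h is read by luminescence.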

Measured: Potency

COc1cc(CC#N)cc(OC)c1OC
not listed: [17] | [18] | [19] | [20]
inactive: all other assays above

FC(F)OC(F)(F)C(F)Cl (configuration not stated)
not listed: [14] | [20]
inactive: all other assays above

CC(C)(C)NCC(O)c1ccccc1Cl (configuration not stated)
not listed: [3] | [12]
inactive: all other assays above

CCCCCBr
not listed: [16] | [17]
inactive: all other assays above

CN(C1CCCCC1)C1CCCCC1
not listed: [4] | [17]
inactive: all other assays above

CC(CC(C(N)=O)(c1ccccc1)c1ccccc1)N(C)C (configuration not stated)
not listed: [6] | [8] | [9] | [14] | [17] | [18] | [19] | [20]
inactive: all other assays above

CN1CC[C@]23c4c5ccc(O)c4O[C@H]2[C@@H](O)CC[C@H]3[C@H]1C5
not listed: [3] | [12] | [15] | [16] | [19]
inactive: all other assays above

Clc1ccc2ccccc2c1
not listed: [4] | [10] | [17]
inactive: all other assays above
